Bioassay records deposited in PubChem BioAssay by National Center for Advancing Translational Sciences (NCATS).
Hits are enriched below; roughly 2.4% of the tested compounds scored in any of these assays.
D2 ag-1: agonists of human D2 dopamine receptor; P14416; HEK293 T-REx D2 cells, calcium flux agonist mode; AID 485358; activation, % at 2 µM; actives 0.53% (n = 340,000);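 active = activation over 3 SD above normal in the single-dose calcium agonist read, cut at about 30% in these data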; note: 0% is about no effect
Target sequence (P14416 whole entry, looked up): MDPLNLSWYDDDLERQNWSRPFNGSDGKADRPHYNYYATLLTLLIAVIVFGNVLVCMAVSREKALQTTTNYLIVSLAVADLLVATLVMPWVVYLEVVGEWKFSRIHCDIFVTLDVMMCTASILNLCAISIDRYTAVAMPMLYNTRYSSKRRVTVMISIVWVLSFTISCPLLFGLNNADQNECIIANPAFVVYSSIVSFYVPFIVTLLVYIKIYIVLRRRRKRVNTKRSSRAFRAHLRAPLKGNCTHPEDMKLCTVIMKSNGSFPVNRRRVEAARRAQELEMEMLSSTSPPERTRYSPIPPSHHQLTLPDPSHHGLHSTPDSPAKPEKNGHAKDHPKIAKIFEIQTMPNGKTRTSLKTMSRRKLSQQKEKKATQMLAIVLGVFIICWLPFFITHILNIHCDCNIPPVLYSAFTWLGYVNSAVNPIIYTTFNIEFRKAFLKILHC
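Calcium-flux readout, 1 cycle/sec over 180 s following compound pin transfer, in inducible HEK293 Trex D2 cells (force-coupled); dopamine controls included. Positive calcium responses during this window marked compounds as potential agonists.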
D2 PAM-1: human D2 receptor positive allosteric modulation | AID 624464 | DiscoveRx D2 beta-arrestin cells, luminescence, 90 min; 100% = 57 uM dopamine signal | potentiation, % (concentration not given with the values) | actives 0.23% (n = 360,000); in the data active = potentiation above about 50%; inconclusive = mostly about 30% to 49%
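PathHunter beta-arrestin assay in DiscoveRx D2 cells. Compounds were added with an EC20 of dopamine (50 nM final) for 90 min at 37 deg C. Luminescence was read 1 h after detection reagent, with 57 uM dopamine as the EC100 control.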
D2 PAM-2: D2 dopamine receptor (human) potentiation; P14416; HEK293 T-REx D2, calcium flux, EC20 dopamine potentiation; potentiation, % at 10 µM; actives 0.34% (n = 340,000); AID 485347;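 active = potentiation over 3 SD above the plate norm, cut at about 30% in these data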; note: 0% is about no effect
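Primary screen. Calcium kinetics in induced HEK293 T-REx D2 cells: compound pre-addition 180 s, EC20 dopamine, 180 s more.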
D2 antag: antagonists of human D2 dopamine receptor. HEK293 TREx D2 cells, calcium flux, dopamine EC80. P14416. actives 2% (n = 340,000). inhibition, % at 10 µM; in the data active = inhibition above about 30%; inactive = below that, where a call was filed; note: 0% is about no effect
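Measurement of antagonist activity uses fluorescent calcium dye in inducible HEK293 T-REx D2 cells: 10 s baseline, compound addition with 180 s read, EC80 dopamine addition with a further 180 s read.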
D2 ag-2: activates the human D2 dopamine receptor; DiscoveRx PathHunter D2 beta-arrestin, luminescence, 90 min; 100% = 57 uM dopamine signal; activation, % (test concentration not listed); actives 0.084% (n = 360,000); AID 624465; in the data active = activation above about 40%; inconclusive = between about 15% and that limit
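DiscoveRx PathHunter D2 beta-arrestin cells (2,100/well) attached overnight, then compound-stimulated 90 min at 37 C in HBSS/10 mM HEPES/0.1% Tween-20 buffer; beta-galactosidase complementation read by luminescence after 1 h at ambient temperature. Dopamine 57 uM final (EC100) as control.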
Starred values were filed as active, the others as inactive; ? = inconclusive; nt = no result given.

SMILES | D2 ag-1 | D2 PAM-1 | D2 PAM-2 | D2 antag | D2 ag-2
CC(C)c1ccc(OCC(=O)Nc2c3c(nn2C(C)(C)C)CS(=O)(=O)C3)cc1 | -1 | 57* | 13 | 4 | 10
CCN1CCN(CCNC(=O)c2ccc3c(c2)N(Cc2cccc(Cl)c2)C(=O)c2ccccc2S3=O)CC1 (stereo unspecified) | 0 | -38 | -1 | 40* | -9
O=C1C2C3C=CC(C3)C2C(=O)N1c1ccccc1 (stereo unspecified) | nt | -8 | nt | nt | -3
N/C(Cn1cncn1)=N\OC(=O)c1ccc(Cl)cc1Cl | -2 | 24 | 1 | -12 | 6
C=CCN1C=CC(=CC=C(C#N)C#N)C=C1 | 53* | -17 | 6 | 7 | 0
COc1ccccc1N1CCN(CC(=O)Nc2cccc(F)c2)CC1 | 0 | -15 | -21 | 31* | -3
Cc1ccc(NC(=O)c2cccs2)cc1NC(=O)c1cccnc1 | nt | 77* | nt | nt | -1
CC1CC(=O)C2=C(C1)Nc1ncnn1C2c1ccccc1 (stereo unspecified) | 1 | -4 | 34* | 9 | -2
Cc1nc2ccc(C(=O)N(C)Cc3ccco3)cn2c1N(C)CC1CCCCC1 | nt | -6 | nt | nt | -3
O=C(CSc1nc(O)c(Cc2ccccc2)c(=O)[nH]1)Nc1ccccc1 | 0 | -16 | 16 | 6 | -1
CCOC(=O)c1c(S(=O)(=O)NCC2CCN(CCc3cccs3)CC2)c(C)n(C)c1C | 0 | -60 | -21 | 43* | -4
CCOC(=O)c1cccc(NC(=O)CCn2c(=O)oc3ccccc32)c1 | -2 | -6 | -14 | 32* | -1
Cc1[nH]c(=O)c(C#N)cc1-c1csc(-c2ccccc2)n1 | 1 | -24 | -4 | 39* | -2
N/C(=N\OC(=O)c1ccc(F)cc1)c1cccc([N+](=O)[O-])c1 | 0 | 65* | 3 | -1 | ?
c1ccc2c(NC3CCCC3)nnc(NC3CCCC3)c2c1 | 16 | -43 | -23 | 49* | -3
CSC1=C(C#N)C(c2ccccc2)C(C(C)=O)=C(C)N1 (stereo unspecified) | -1 | -5 | -9 | 8 | -7
Cc1ccc(-c2nc3sc(CCNS(=O)(=O)c4cc(F)ccc4F)c(C)n3n2)cc1 | 1 | nt | 6 | nt | nt
CCCC(=O)N(c1ccc2oc3c(c2c1)CCCC3)S(=O)(=O)c1ccc(CC)cc1 | 0 | nt | -4 | nt | nt
COC(=O)c1cn(CC(=O)N2C(C)CCCC2C)c2ccccc12 (stereo unspecified) | 1 | 8 | -9 | 5 | -3
Cc1ccc(CN=c2c([N+](=O)[O-])nn(-c3cccc(Cl)c3)n2O)cc1 | -5 | ? | 0 | 3 | ?
Cc1cc([N+](=O)[O-])ccc1NC(=O)/C=C/c1cccs1 | -1 | -27 | -20 | 44* | -3
Cc1ccc(NC(=O)c2ccc3c(c2)OCCO3)cc1S(=O)(=O)Nc1cccc(Cl)c1 | 1 | 7 | -4 | 31* | 2
CC1(C)CC(=O)C2=C(C1)N(c1ccc(F)cc1)C(=O)NC2(C(F)(F)F)C(F)(F)F | -1 | 8 | -19 | 8 | -1
Cc1cccc(NC(=S)NC(C)CCc2ccccc2)c1 (stereo unspecified) | 0 | -4 | -21 | -14 | -3
CCN1CCc2c(sc(NC(=O)Cc3ccccc3)c2C(N)=O)C1 | 0 | -15 | -23 | 8 | -6
CN1CCN(S(=O)(=O)c2ccc(C(=O)Nc3ccccc3)cc2)CC1 | -1 | -9 | 11 | 11 | -1
CCc1ccc(-c2cc(C)no2)cc1S(=O)(=O)NCCCN1CCN(c2ccccc2)CC1 | 72* | -34 | -24 | 51* | -3
COc1cccc2c1cc1c(=O)n(CC(=O)N3CCN(c4cccc(C(F)(F)F)c4)CC3)nc(C)n12 | 0 | nt | -9 | nt | nt
O=C(COc1ccc(Br)cc1Cl)NC1CCN(Cc2ccccc2)CC1 | 1 | -23 | -20 | 67* | -3
COc1cc(OC)cc(C(=O)NCc2cccnc2)c1 | 1 | -39 | 30* | -7 | 0
